Source: PubChem BioAssay
Neddylation inh – cullin neddylation inhibition; P61081+Q13564; TR-FRET cullin neddylation, biochemical; inhibition, % at 25 µM; 0.58% of 360,000 active; AID 651699; in the data active = inhibition above about 36%
DAGLB inhibitor – blocks human DAGLB lipase activity; HEK293T DAGLB membrane lysate, EnzChek fluorogenic substrate; 0.059% of 340,000 active; inhibition, % at 5.17 µM; AID 504411; in the data active = inhibition above about 34%
NadD inh – blocks S. aureus nicotinate mononucleotide adenylyltransferase | purified NadD enzyme, colorimetric absorbance read-out | inhibition, % at 20 µM | AID 602399 | 0.78% of 360,000 active; in the data active = inhibition above about 26%
sPLA2-III inh – Blocks human group III sPLA2 activity; QFRET BODIPY PC-A2 liposome hydrolysis, fluorescence; inhibition, % at 12.2 µM; 0.56% of 370,000 active;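 active = inhibition above mean plus 3 SD of compounds lying within the high and low control bounds, cut at about 19% in these data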
Target sequence (Q9NZ20 whole entry, looked up): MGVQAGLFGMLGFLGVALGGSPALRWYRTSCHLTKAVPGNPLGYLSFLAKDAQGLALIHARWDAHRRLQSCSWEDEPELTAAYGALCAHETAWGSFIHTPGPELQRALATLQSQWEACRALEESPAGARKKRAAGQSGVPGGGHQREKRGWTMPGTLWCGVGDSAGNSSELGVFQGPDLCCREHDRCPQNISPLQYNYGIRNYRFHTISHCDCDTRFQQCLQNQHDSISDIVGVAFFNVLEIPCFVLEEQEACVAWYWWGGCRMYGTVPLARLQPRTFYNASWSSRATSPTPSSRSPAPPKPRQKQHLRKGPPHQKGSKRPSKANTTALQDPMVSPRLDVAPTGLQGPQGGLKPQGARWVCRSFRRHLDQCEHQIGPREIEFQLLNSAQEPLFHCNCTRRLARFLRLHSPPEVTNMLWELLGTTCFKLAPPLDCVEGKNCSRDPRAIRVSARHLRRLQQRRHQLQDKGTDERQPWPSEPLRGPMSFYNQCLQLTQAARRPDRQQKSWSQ
ARNT-TACC3 inh – disruptors of human ARNT/TACC3 interaction; Q9Y6A5; 0.66% of 390,000 active; inhibition, % at 9.99 µM; AlphaScreen His-ARNT PAS-B/GST-TACC3 binding, luminescence; TACC3 fragment carries E629A point mutation; AID 623870;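 active = mean inhibition of replicates at least 50% and at least half of replicates each reaching 50%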
hGIII sPLA2 conf – human GIII-sPLA2 inhibition, confirmation; shares compounds with sPLA2-III inh; recombinant hGIII-sPLA2, BODIPY PC-A2 QFRET fluorescence; inhibition, % at 12.2 µM; 34% of 2,000 active;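 active = mean inhibition across triplicates above the hit cutoff set in the earlier primary screen, cut at about 19% in these data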
BODIPY interf – optically interferes with 535nm fluorescence in sPLA2 counter-screen. BODIPY FL product fluorescence interference, QFRET. shares compounds with sPLA2-III inh. inhibition, % at 12.2 µM. 8.5% of 2,000 active;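 active = average inhibition above the solvent-only control mean plus 3 SD, cut at about 6% in these data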
535nm interf DR – interferes with 535nm fluorescence in dose response counter-screen; shares compounds with sPLA2-III inh; AID 743455; BODIPY FL product fluorescence interference, cell-free; IC50, µM; 240 tested, under 10 active;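 active = IC50 at or below 10 µM; inactive = IC50 above 10 µM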
Large screens that a line does not name were inactive (follow-up assays come after a bar, where shown). Shown are actives, neighbours in structure and some others; about 2% of the full set was active somewhere.

CN(C)CCCNC(=O)C[C@H]1CC[C@@H]2[C@H](COC[C@H](O)CN2CC2CCCC2)O1	none (no result: Neddylation inh, DAGLB inhibitor, NadD inh, sPLA2-III inh)
C[C@@H]1CCCCO[C@@H](CN(C)C(=O)Nc2ccc(F)cc2)[C@@H](C)CN([C@H](C)CO)C(=O)c2cc(NC(=O)c3ccccc3)ccc2O1	none (no result: Neddylation inh, DAGLB inhibitor, NadD inh, sPLA2-III inh)
O=C(O)CC/C(=C\c1ccc2c(c1)OCO2)c1nc2ccccc2s1	none (no result: ARNT-TACC3 inh)
C[C@@H]1CCCCO[C@H](CN(C)Cc2ccc3c(c2)OCO3)[C@H](C)CN([C@@H](C)CO)C(=O)c2cc(NC(=O)Nc3cccc4ccccc34)ccc2O1	none (no result: Neddylation inh, DAGLB inhibitor, NadD inh, sPLA2-III inh)
CCN(CC)c1ccc(/C=N/NC(=S)NC)c(O)c1	sPLA2-III inh 21.2, ARNT-TACC3 inh 59.6 | hGIII sPLA2 conf 36.6 | BODIPY interf inactive | 535nm interf DR inactive
COc1cccc(C(Nc2ccccc2)c2ccc3ccc(C)nc3c2O)c1 (configuration not stated)	sPLA2-III inh 22 (no result: DAGLB inhibitor, NadD inh, ARNT-TACC3 inh) | hGIII sPLA2 conf inactive | BODIPY interf 8.3
Cc1ccc(-n2c(-c3ccccc3)c[nH]c2=S)cc1	sPLA2-III inh 20 | hGIII sPLA2 conf 27 | BODIPY interf inactive
CC12CC3(C)CC(C)(C1)CC(C(=O)NC(=S)N1CCOCC1)(C2)C3	sPLA2-III inh 20.1 | hGIII sPLA2 conf 22.9 | BODIPY interf inactive
COc1ccc(-c2nc3ccc(C(=O)NCC(OC)OC)cc3nc2-c2ccc(OC)cc2)cc1	none
O=C(C[C@@H]1CC[C@H](NC(=O)c2ccc3c(c2)OCO3)[C@H](CO)O1)NC1Cc2ccccc2C1	none (no result: Neddylation inh, DAGLB inhibitor, NadD inh, sPLA2-III inh)
Cc1cccc(N2C(=O)CCC2=O)n1	sPLA2-III inh 20.5 | hGIII sPLA2 conf inactive | BODIPY interf inactive
N#Cc1nc(-c2cccc3ccccc23)oc1NCCN1CCOCC1	none (not shown: Neddylation inh, sPLA2-III inh)
O=C(O)C[C@@H]1C[C@H]2c3cc(NC(=O)NC4CCCC4)ccc3O[C@H]2[C@@H](CO)O1	none (no result: Neddylation inh, DAGLB inhibitor, NadD inh, sPLA2-III inh)
CC(=O)Nc1sc(N)nc1-c1ccccc1	none
O=C(C[C@@H]1CC[C@H]2[C@@H](COC[C@@H](O)CN2C(=O)c2ccc(F)cc2)O1)NC1Cc2ccccc2C1	none (no result: Neddylation inh, DAGLB inhibitor, NadD inh, sPLA2-III inh)
C[C@@H]1CN([C@H](C)CO)S(=O)(=O)c2ccc(C3=CCCC3)cc2O[C@H]1CN(C)C(=O)C1CCC1	none (no result: Neddylation inh, DAGLB inhibitor, NadD inh, sPLA2-III inh)
O=C(NN1CCOCC1)c1cccc(Br)c1	none (no result: DAGLB inhibitor, ARNT-TACC3 inh)
O=C1NC(=S)N(C(=O)c2ccc(F)cc2)/C1=C/c1cccnc1	sPLA2-III inh 20 (no result: DAGLB inhibitor, ARNT-TACC3 inh) | hGIII sPLA2 conf inactive | BODIPY interf inactive
COC(=O)C[C@@H]1CC[C@H]2[C@H](COc3ccc(NS(=O)(=O)c4ccccc4F)cc3C(=O)N2C)O1	none (no result: Neddylation inh, DAGLB inhibitor, NadD inh, sPLA2-III inh)
Cc1cc(C)c2nc(NNC(=O)c3ccc(S(=O)(=O)N4CCCCC4)cc3)sc2c1	sPLA2-III inh 46 | hGIII sPLA2 conf 53 | BODIPY interf inactive | 535nm interf DR inactive
CC(C)C#Cc1cnc2c(c1)C(=O)N([C@H](C)CO)C[C@H](C)[C@H](CN(C)Cc1cccc(F)c1)O2	none (no result: Neddylation inh, DAGLB inhibitor, NadD inh, sPLA2-III inh)
O=C(NNC(=O)C1CCN(S(=O)(=O)c2c(Cl)cccc2Cl)CC1)c1ccccc1O	sPLA2-III inh 25 | hGIII sPLA2 conf inactive | BODIPY interf inactive
O=C(N/N=C/c1sc(N2CCOCC2)nc1-c1ccccc1)c1cccc(S(=O)(=O)N2CCCC2)c1	none (not shown: Neddylation inh)
CC(C)=C1C2CCC1C1C(=O)N(c3nccs3)C(=O)C21 (configuration not stated)	sPLA2-III inh 21 | hGIII sPLA2 conf inactive | BODIPY interf inactive
COc1ccc(S(=O)(=O)Nc2ccc3c(c2)C(=O)N([C@@H](C)CO)C[C@@H](C)[C@@H](CN(C)C(=O)Nc2cccc4ccccc24)O3)cc1	none (no result: Neddylation inh, DAGLB inhibitor, NadD inh, sPLA2-III inh)
COc1ccc(NC(=O)N(C)C[C@H]2Oc3c(NC(=O)NC(C)C)cccc3C(=O)N([C@@H](C)CO)C[C@@H]2C)cc1	none (no result: Neddylation inh, DAGLB inhibitor, NadD inh, sPLA2-III inh)
CO[C@@H]1CN(C)C(=O)c2cc(NS(=O)(=O)c3ccc(C)cc3)ccc2OC[C@H](C)N(C)C[C@H]1C	none (no result: Neddylation inh, DAGLB inhibitor, NadD inh, sPLA2-III inh)
CN1CCN(NC(=O)c2cccc(Br)c2)CC1	sPLA2-III inh 21.2 | hGIII sPLA2 conf inactive | BODIPY interf inactive
O=C(Nc1cccnc1N1CCOCC1)c1cccs1	sPLA2-III inh 22 | hGIII sPLA2 conf inactive | BODIPY interf inactive
O=S(=O)(c1cccc(C(F)(F)F)c1)N1CCN(C(=S)NC2CC2)CC1	sPLA2-III inh 22 | hGIII sPLA2 conf inactive | BODIPY interf inactive
Cc1cccc2sc(NNC(=O)c3ccc(S(=O)(=O)N4CCCC(C)C4)cc3)nc12 (configuration not stated)	sPLA2-III inh 34 | hGIII sPLA2 conf 38 | BODIPY interf inactive | 535nm interf DR inactive
NC(=O)c1cc([N+](=O)[O-])ccc1NCc1cnccn1	sPLA2-III inh 20.4 | hGIII sPLA2 conf inactive | BODIPY interf inactive
COC(=O)c1c(C)cc(C)n2c1nc1ccccc12	sPLA2-III inh 22 (not shown: Neddylation inh, ARNT-TACC3 inh) | hGIII sPLA2 conf inactive | BODIPY interf inactive
CCN(CC)c1ccc(C=NNC(=O)c2cc(-c3ccc(C)c(C)c3)n[nH]2)c(O)c1	sPLA2-III inh 21.4 (no result: Neddylation inh, DAGLB inhibitor, NadD inh, ARNT-TACC3 inh) | hGIII sPLA2 conf 30.9 | BODIPY interf inactive | 535nm interf DR inactive
CC(C)NC(=O)N(C)C[C@H]1OCCCC[C@@H](C)Oc2ccc(N(C)C)cc2C(=O)N([C@H](C)CO)C[C@H]1C	none (no result: Neddylation inh, DAGLB inhibitor, NadD inh, sPLA2-III inh)
Nc1ccc(N(CCO)CCO)cc1	none
CCC(=O)Nc1ccc2c(c1)C(=O)N(C)[C@H]1CC[C@H](CC(=O)NCc3ccccc3)O[C@H]1CO2	none (no result: Neddylation inh, DAGLB inhibitor, NadD inh, sPLA2-III inh)
CCCCC(=O)NC(c1ccco1)c1cc(Cl)c2cccnc2c1O (configuration not stated)	sPLA2-III inh 22.6 | hGIII sPLA2 conf inactive | BODIPY interf inactive
C[C@@H]1CCCCO[C@@H](CN(C)CC2CCCCC2)[C@@H](C)CN([C@@H](C)CO)C(=O)c2cc(NS(=O)(=O)c3cccs3)ccc2O1	none (no result: Neddylation inh, DAGLB inhibitor, NadD inh, sPLA2-III inh)
O=C(NC(=S)NNC(=O)c1ccccc1O)c1cccs1	sPLA2-III inh 30 | hGIII sPLA2 conf 30 | BODIPY interf inactive | 535nm interf DR inactive
S=C(Nc1ccccc1)Nc1nccs1	sPLA2-III inh 27 | hGIII sPLA2 conf 30 | BODIPY interf inactive | 535nm interf DR inactive
COCC(=O)Nc1ccc2c(c1)C(=O)N(C)C[C@@H](OC)[C@H](C)CN(C(C)=O)[C@H](C)CO2	none (no result: Neddylation inh, DAGLB inhibitor, NadD inh, sPLA2-III inh)
O=C([C@H]1[C@H](CO)[C@H]2Cn3c(cccc3=O)[C@@H]1N2C(=O)c1ccccn1)N1CCCCC1	none (no result: Neddylation inh, DAGLB inhibitor, NadD inh, sPLA2-III inh)
O=S(=O)(c1ccc(F)cc1)N1CCCCN2[C@@H](CO)[C@H](c3ccc(-c4ccccc4F)cc3)[C@@H]2C1	none (no result: Neddylation inh, DAGLB inhibitor, NadD inh, sPLA2-III inh)
O=C(NC(=S)NNC(=O)c1ccccc1O)c1ccccc1	sPLA2-III inh 31, ARNT-TACC3 inh 55 | hGIII sPLA2 conf 25 | BODIPY interf inactive
COC(=O)C[C@H]1CC[C@@H]2[C@@H](COc3ccc(NC(=O)c4ccno4)cc3C(=O)N2C)O1	sPLA2-III inh 20 (no result: Neddylation inh, DAGLB inhibitor, NadD inh, ARNT-TACC3 inh) | hGIII sPLA2 conf inactive | BODIPY interf inactive
O=c1[nH]cnc2nn(-c3ccccc3)nc12	none (not shown: Neddylation inh, ARNT-TACC3 inh)
O=[N+]([O-])c1cc2c(c([N+](=O)[O-])c1)Nc1ccccc1O2	sPLA2-III inh 21.1 (no result: ARNT-TACC3 inh) | hGIII sPLA2 conf 44.8 | BODIPY interf 11.5
COc1ccc(CN(C)C[C@H]2OCCCC[C@H](C)Oc3ccc(NC(=O)c4ccncc4)cc3C(=O)N([C@@H](C)CO)C[C@@H]2C)cc1	none (no result: Neddylation inh, DAGLB inhibitor, NadD inh, sPLA2-III inh)
COc1ccc(C(=O)NC(=S)NNC(=O)c2ccncc2)cc1Br	sPLA2-III inh 28.9 | hGIII sPLA2 conf 26.2 | BODIPY interf inactive
CC(C)NC(=O)N(C)C[C@@H]1Oc2ccc(NC(=O)Cc3cn(C)c4ccccc34)cc2C(=O)N([C@H](C)CO)C[C@H]1C	none (no result: Neddylation inh, DAGLB inhibitor, NadD inh, sPLA2-III inh)
CNC(=O)c1[nH]cnc1C(=O)Nc1cccc(C)c1	none
